# Reference: PubChem BioAssay AID720 (The Scripps Research Institute Molecular Screening Center, 2007)
# Screen size: about 97,000 compounds; about 140 (0.14%) were called active.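 How the source made its calls: active means inhibition above the screen-wide mean inhibition plus 3 SD (cut at about 15% in these data); inactive means the rest.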 Many of the other results were omitted from the sample, so actives are more common in it than they were.
# Biological target: Ephrin type-B receptor 4 (Homo sapiens) (UniProt P54760)
# Assay: blockers of EphB4 ligand binding – biochemical, TNYL-RAW peptide probe, fluorescence polarization, primary screen (AID 720);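 further: 0% = DMSO wells and 100% = excess unlabeled TNYL-RAW peptide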
# Settings: EphB4 LBD / TNYL-RAW-Alexa532 peptide, at 7 µM, hits give high values
# Ephrin type-B receptor 4 (Homo sapiens), sequence (P54760 whole entry, looked up): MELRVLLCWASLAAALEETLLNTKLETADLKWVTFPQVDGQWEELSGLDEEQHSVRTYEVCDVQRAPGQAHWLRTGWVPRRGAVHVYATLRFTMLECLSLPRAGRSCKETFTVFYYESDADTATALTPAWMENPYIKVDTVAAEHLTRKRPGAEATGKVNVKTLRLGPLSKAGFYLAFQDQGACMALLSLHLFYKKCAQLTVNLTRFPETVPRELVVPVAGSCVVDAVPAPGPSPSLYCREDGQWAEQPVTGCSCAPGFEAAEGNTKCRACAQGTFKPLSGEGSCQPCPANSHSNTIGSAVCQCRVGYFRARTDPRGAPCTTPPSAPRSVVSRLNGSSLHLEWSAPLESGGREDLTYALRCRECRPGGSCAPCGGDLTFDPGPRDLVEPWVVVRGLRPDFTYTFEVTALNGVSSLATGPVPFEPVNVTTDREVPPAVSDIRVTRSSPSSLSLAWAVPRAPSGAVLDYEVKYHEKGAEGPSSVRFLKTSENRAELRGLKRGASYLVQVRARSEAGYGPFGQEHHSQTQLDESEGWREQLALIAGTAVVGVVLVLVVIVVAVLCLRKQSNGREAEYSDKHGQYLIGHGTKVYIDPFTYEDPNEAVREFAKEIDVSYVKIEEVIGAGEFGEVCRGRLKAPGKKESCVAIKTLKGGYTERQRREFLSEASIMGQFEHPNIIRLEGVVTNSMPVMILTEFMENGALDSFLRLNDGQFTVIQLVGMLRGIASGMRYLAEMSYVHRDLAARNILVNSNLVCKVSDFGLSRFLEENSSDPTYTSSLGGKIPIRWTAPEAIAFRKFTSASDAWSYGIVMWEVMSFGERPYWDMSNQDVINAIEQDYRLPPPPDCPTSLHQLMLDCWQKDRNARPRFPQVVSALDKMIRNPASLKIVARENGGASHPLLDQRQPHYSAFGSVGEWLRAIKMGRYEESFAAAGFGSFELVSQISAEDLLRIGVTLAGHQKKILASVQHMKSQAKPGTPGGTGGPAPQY
row,Compound,inhibition
1,CCCCOc1ccc(CSC(=N)N)cc1[N+](=O)[O-],-6.89% (inactive)
2,CCOC(=O)c1c(NC(=O)/C=C/c2ccco2)sc(C)c1C,0.57% (inactive)
3,CCN1CCC(=NNC(=O)c2ccc(C)c([N+](=O)[O-])c2)CC1,8.39% (inactive)
4,CCOc1cc(NC(=O)c2cnccn2)c(OCC)cc1NC(=O)c1ccc(C)cc1,-6.39% (inactive)
5,COc1ccc(CCNC(=O)COC(=O)c2ccc[nH]c2=O)cc1,-5.04% (inactive)
6,CC(C)NC(=O)CSc1ccccc1C(=O)NCc1ccc2c(c1)OCO2,2.19% (inactive)
7,COc1ccc(C(=O)OCC(=O)NCC2CCCCC2)cc1S(=O)(=O)N1CCCc2ccccc21,-0.59% (inactive)
8,CCCc1nnc(NC(=O)c2cccs2)s1,-2.26% (inactive)
9,O=S(=O)(Cc1cc(Sc2ccccc2)nc(-c2ccccc2)n1)c1ccccc1,-3.64% (inactive)
10,Cc1cccc(C)c1N1CCN(S(=O)(=O)N2CCOCC2)CC1,3.9% (inactive)
11,COc1ccc(NC(=O)NC2CC3CCCC(C2)N3Cc2ccccc2)cc1 (centres undefined),-5.24% (inactive)
12,CC(=O)Oc1ccc(NC(=O)CCC2CCCCC2)c(C(=O)O)c1,4.49% (inactive)
13,O=C(NCCCCc1ccccc1)C1CC(c2ccc([N+](=O)[O-])cc2)=NO1 (centres undefined),1.72% (inactive)
14,COC(=O)c1ccc(C2C(Oc3ccccc3C)C(=O)N2CCc2ccc(OC)c(OC)c2)cc1 (centres undefined),-5.62% (inactive)
15,CC(=O)c1cccc(NC(=O)N2CCCC2C(=O)NCCC(C)C)c1 (centres undefined),3.74% (inactive)
16,O=C(COc1ncnc2c(Cl)cc(Cl)cc12)N1CCN(S(=O)(=O)c2ccccc2)CC1,-7.07% (inactive)
17,COC(=O)c1cc(OC)ccc1-c1ccc(OC)cc1,-6.72% (inactive)
18,Cc1ccc2c(Cl)c(C(=O)NCCCn3ccnc3)sc2c1,8.67% (inactive)
19,CCOc1ccc(NC(=O)CCS(=O)(=O)c2ccc3c(c2)CCCN3C(=O)CC)cc1,8.53% (inactive)
20,CCCOc1cc(C)c(S(=O)(=O)n2nnc3ccccc32)cc1C,-0.8% (inactive)
21,COc1ccc(-c2csc3nc(-c4ccccc4F)oc(=O)c23)cc1OC,-10.2% (inactive)
22,CN1/C(=c2/s/c(=C3/C(=O)N(c4ccccc4)NC3=Nc3ccccc3)n(C)c2=O)C(C)(C)c2ccccc21,0.36% (inactive)
23,NC(=O)C1(N2CCCCC2)CCN(C(=S)Nc2ccc(Cl)cc2)CC1,-1.72% (inactive)
24,COC(=O)c1ccccc1OCC(=O)N1CCN(c2ccc(Cl)cc2)CC1,-4.75% (inactive)

row,Compound,inhibition
1,NC(=O)COc1ccc(/C=N/NC(=O)C2CCCN2S(=O)(=O)c2ccc(Cl)cc2)cc1 (centres undefined),0.72% (inactive)
2,S=C(NCCC1=CCCCC1)Nc1ccccc1,4.71% (inactive)
3,CN(C)c1nc2n(c(=O)n1)CCO2,17.6% (active)
4,CC(C)(C)n1nnnc1C(c1ccc(Cl)cc1)N1CCSCC1 (centres undefined),3.05% (inactive)
5,COc1cc(C)c(C(C)C)cc1S(=O)(=O)n1ccnc1,1.74% (inactive)
6,COC(=O)c1ccc(CSc2ccc3nnc(-c4ccccc4)n3n2)o1,-1.52% (inactive)
7,Cc1ccc(C(=O)c2c(NC(=O)c3ccncc3)sc3c2CCCC3)cc1,1.3% (inactive)
8,N/C(=N\OC(=O)c1cc(-c2ccccc2)nc2ccccc12)c1ccncc1,-5.76% (inactive)
9,Cc1ccc(SCC(=O)NC(=O)NCc2ccco2)c(C)c1,-1.3% (inactive)
10,CC(C)Cc1oc(C(=O)O)cc1CN,-0.3% (inactive)
11,COc1ccc(-c2noc(-c3ccc(C)cc3)n2)cc1,-4.98% (inactive)
12,COC(=O)/C(=C\Nc1ccccc1)NC(=O)c1ccc(Cl)cc1Cl,2.49% (inactive)
13,C/C(=N\NC(=O)c1nc(C)cc(C)n1)c1ccccc1,3.33% (inactive)
14,CCOc1cc(N2CCOCC2)c(OCC)cc1NC(=O)COC(=O)[C@H](Cc1c[nH]c2ccccc12)NC(C)=O,5.55% (inactive)
15,Cc1cccc(N2CCN(C(=O)CN(C)S(=O)(=O)c3ccc4c(c3)CCC(=O)N4)CC2)c1C,3.05% (inactive)
16,COCCn1c(SCc2nc3cc(OC)c(OC)cc3c(=O)[nH]2)nnc1-c1ccncc1,5.33% (inactive)
17,CCCCNC(=O)CSc1nc2ccc(NC(=O)CSc3nnc(COc4ccccc4C)n3C)cc2s1,-4.14% (inactive)
18,O=[N+]([O-])c1ccccc1/C=N/n1c(COc2ccccc2)n[nH]c1=S,2.36% (inactive)
19,COC(=O)c1ccc(NC(=O)C23CC4CC(C2)CC(n2cnc(Cl)n2)(C4)C3)cc1,3.33% (inactive)
20,O=C(CSCc1ccc([N+](=O)[O-])cc1)NCCSCc1ccccc1,4.49% (inactive)
21,Cc1cc(N)n2nc(-c3ccc(C(C)(C)C)cc3)cc2n1,-2.84% (inactive)
22,Cc1cc(C)nc(SC(C)C(=O)N/N=C/c2cccs2)n1 (centres undefined),2.66% (inactive)
23,COc1ccc(/C=C(/NC(=O)c2ccc(C)cc2)c2nc3ccccc3[nH]2)cc1OC,-1.55% (inactive)
24,O=C(CN1CCN(S(=O)(=O)c2ccc3ccccc3c2)CC1)NC(=O)NC1CCCCC1,5.63% (inactive)

row,Compound,inhibition
1,C=CCOc1cccc(CNn2cn[nH]c2=S)c1,-3.4% (inactive)
2,COCCN(C(=O)c1ccco1)c1nnc(-c2ccc(OC)cc2)s1,0.8% (inactive)
3,CCOC(=O)c1cnc(SCC(=O)Nc2cccc(OC)c2)nc1N,9.83% (inactive)
4,CCOc1cc(N2CCOCC2)c(OCC)cc1NC(=O)COc1cccc2cccnc12,17.3% (active)
5,O=C(COC(=O)c1ccccc1NC(=O)c1ccco1)Nc1ccc2c(c1)OC(F)(F)O2,-1.26% (inactive)
6,O=C(OCN1C(=O)c2ccccc2C1=O)/C(=C\c1ccco1)NC(=O)c1ccccc1,-9.89% (inactive)
7,O=P(O)(CP(=O)(c1ccccc1)c1ccccc1)c1ccccc1O,4% (inactive)
8,O=S(=O)(c1ccc(Br)cc1)n1ccc2ccccc21,6.94% (inactive)
9,Cc1ccc2c(c1)-c1c(ssc1=S)C(C)(C)N2C(=O)CN1C(=O)c2ccccc2C1=O,10.6% (inactive)
10,Cn1cnc([N+](=O)[O-])c1Nc1ccccc1O,2.1% (inactive)
11,Cc1ccc(NC(=O)C(C)c2cccc(C(=O)c3ccccc3)c2)cc1 (centres undefined),-1.1% (inactive)
12,C=CCc1ccc(OCCOc2cccc(/C=N/n3cnnc3)c2)c(OC)c1,-1.42% (inactive)
13,Oc1ccc(/C=N/NC2=NCCCCC2)c(O)c1,2.04% (inactive)
14,O=C(Nc1cccn(Cc2c(Cl)cccc2Cl)c1=O)c1ccc(Cl)cc1,4.57% (inactive)
15,COc1ccc(CC(NC(C)=O)C(=O)N2CCN(C(=O)Nc3cccc(Cl)c3)CC2)cc1OC (centres undefined),-2.32% (inactive)
16,COc1ccc(N(CC(=O)NC2CCCCC2)C(=O)CNC(=O)c2ccco2)c(OC)c1,0.8% (inactive)
17,O=C(N/N=C\c1ccc(-c2ccc(Cl)c(Cl)c2)o1)C(=O)N1CCCC1,-0.37% (inactive)
18,COCCn1c(=S)[nH]c2cc(C(=O)NCCc3ccc(OC)c(OC)c3)ccc2c1=O,-6.01% (inactive)
19,O=c1nc(N2CCOCC2)nc2n1CCO2,-6.76% (inactive)
20,O=c1[nH][nH]c(C(F)(F)F)c1C=NCc1ccccc1Cl,2.43% (inactive)
21,CC(=O)c1cccc(NC(=O)N2CCCC2C(=O)NCCc2ccccc2)c1 (centres undefined),0.44% (inactive)
22,C=CCNC(=O)c1sc(SC)cc1-c1ccc(Cl)cc1,-2.13% (inactive)
23,ONC(=Nc1ccc(Cl)cc1)c1ccccc1Cl,-1.3% (inactive)
24,Cn1c2ccccc2n2c(=O)c(=O)n(CC(=O)c3ccc(F)cc3)nc12,0.04% (inactive)

row,Compound,inhibition
1,CCn1cc(C(=O)N/N=C(/C)c2ccc(F)cc2)c(=O)c2cc(F)c(N3CCCC3)cc21,5.77% (inactive)
2,CCOc1cc(NC(=O)c2ccco2)c(OCC)cc1NC(=O)COc1ccccc1,-10% (inactive)
3,O=C(C1=C(O)C(=O)N(Cc2ccccc2)C1c1ccco1)c1ccco1 (centres undefined),-8.37% (inactive)
4,CCOC(=O)C1Sc2[nH]c(=O)sc2C(c2ccc(Cl)cc2)C1C(=O)OCC (centres undefined),6.17% (inactive)
5,O=C(c1ccccc1Oc1ccccc1)N1CCN(c2ccc(F)cc2)CC1,1.29% (inactive)
6,CC(C)Oc1ccc(Oc2ccc(C(F)(F)F)cn2)cc1,-4.38% (inactive)
7,O=S(=O)(NN=C1CCCCCCC1)c1ccc(Br)cc1,5.67% (inactive)
8,OC(COCCC12CC3CC(CC(C3)C1)C2)CN1CCCCC1 (centres undefined),2.92% (inactive)
9,Nc1nc(C23CC4CC(CC(C4)C2)C3)cs1,-1.67% (inactive)
10,O=C(NCC(=O)N(Cc1cccs1)C(C(=O)NC1CCCCC1)c1ccco1)c1cccs1 (centres undefined),-1.39% (inactive)
11,O=C(Nc1cccc2ccccc12)N1CCN(Cc2ccc3c(c2)OCO3)CC1,0.42% (inactive)
12,CCOc1ccc(NC(=O)CN(C)CC(=O)Nc2cccc(Cl)c2C)cc1OCC,-10.2% (inactive)
13,Cc1ccc(NC2(C#N)C(=O)Nc3ccccc32)cc1 (centres undefined),0.9% (inactive)
14,CCOC(=O)C1=C(c2ccccc2)O/C(=C(/C(=O)OC)C(F)(F)F)S1,-6.59% (inactive)
15,COC(=O)Cc1cc(=O)oc2c(C)c(O)ccc12,-7.76% (inactive)
16,CCOC(=O)C1=C(CN2CCc3ccccc32)NC(=O)NC1c1cc(C)ccc1C (centres undefined),-2.91% (inactive)
17,CCOC(=O)c1sc(C)c2c1NC(C)(c1cccc3ccccc13)NC2=O (centres undefined),13.2% (inactive)
18,CC(=O)c1cc2c(cc1NC(=O)CN1CCCCCC1)OCO2,-6.18% (inactive)
19,CCCn1c(C)cc(C(=O)COC(=O)c2c(C)nn(-c3ccccc3)c2C)c1C,0.32% (inactive)
20,Cc1nc(NNC(=O)c2ccccc2)cc(-c2ccccc2)n1,8.09% (inactive)
21,O=C(Cn1ccc([N+](=O)[O-])n1)NCc1cccs1,-8.7% (inactive)
22,CCCc1nnc(NC(=O)CN2C(=O)c3ccccc3S2(=O)=O)s1,18.1% (active)
